Records with an inconclusive call do not appear. Where a call stands in place of a potency, no number is given. Unmarked numbers belong to inactive results. Calls of active or inactive are those of the source. Unless noted, the call rests on the fitted dose curve; in most records, active means well fitted cell-killing curve with a large enough effect in the repeat runs; inconclusive means weak or mixed curves; inactive means no such curve, though single readings can be large or run the other way.
System: not listed separately
Experiment: qHTS assay to identify small molecule agonists of the peroxisome proliferator-activated receptor delta (PPARd) signaling pathway - cell viability counter screen (AID 743211); further: nearly all actives have a fitted effect of over 55% in size
Settings: PPARd-bla HEK293H viability, CellTiter-Glo luminescence, 17 h; series mostly up to 62.6 µM
Procedure, shortened: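 Counter screen for cytotoxicity run in parallel with the PPARd reporter screen. Beta-lactamase reporter HEK293H cells exposed to compounds 17 h; ATP-based CellTiter-Glo luminescence quantified viability.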

SMILES	Potency	activity change, negative = cytotoxicity
COC(=O)[C@@H](N)CCCN/C(N)=N/[N+](=O)[O-]	inactive	
CCNc1nc(Cl)nc(NC(C)(C)C)n1	inactive	
CC(C)[N+](C)(CCC(C(N)=O)(c1ccccc1)c1ccccc1)C(C)C	inactive	
CCOC(=O)N(C)N=O	inactive	
c1cncc([C@@H]2CCCCN2)c1	inactive	
CCOC(=O)CCl	inactive	
NCCOS(=O)(=O)O	inactive	
Cc1ccc(-c2nc3ccc(C)cn3c2CC(=O)N(C)C)cc1	inactive	
Cc1ccc2cc(C)ccc2c1	inactive	
C[C@H](N)C(=O)c1ccccc1	inactive	
C=CCN1CC[C@]23CCCC[C@H]2[C@H]1Cc1ccc(O)cc13	inactive	
N#CC(Br)(Br)C(N)=O	inactive	
COc1cccc(C=O)c1	inactive	
C#CC(C)(C)O	inactive	
CCN[C@H](C)Cc1cccc(C(F)(F)F)c1	inactive	
Brc1c(Br)c(Br)c(Br)c(Br)c1Br		3.57% [at 5.95 µM]
CCN(CCO)CCn1c(Cc2ccccc2)nc2c1c(=O)n(C)c(=O)n2C	inactive	

SMILES	Potency	activity change, negative = cytotoxicity
Cc1cc(OC(=O)N(C)C)nn1C(=O)N(C)C	inactive	
O=C(Cl)OCc1ccccc1	inactive	
ClC1=C(Cl)C2(Cl)C(CBr)CC1(Cl)C2(Cl)Cl (configuration not stated)	inactive	
CN(C)CCN(C)C	inactive	
O=C(CCl)NCO	inactive	
CCCOC(=O)Cc1ccc(OCC(=O)N(CC)CC)c(OC)c1	inactive	
CC[C@H](O)C(C[C@H](C)N(C)C)(c1ccccc1)c1ccccc1	inactive	
O=CCCl	inactive	
Cn1c(N)nc2c3cccnc3ccc21	inactive	
Cl/C=C/CCl	inactive	
C=CCc1cc(OC)c2c(c1)OCO2	inactive	
COc1ccc(C=O)cc1O	inactive	
Cc1ccc2c(c1)C1CN(C)CCC1N2 (configuration not stated)	inactive	
CCOC(=O)C(SP(=S)(OC)OC)c1ccccc1 (configuration not stated)	inactive	
CC(C)[C@]12CC(=O)[C@H](C)[C@H]1C2	inactive	
O=c1[nH]oc2c1CCNC2	inactive	

Target: Peroxisome proliferator-activated receptor delta (Homo sapiens) (UniProt Q03181)
Sequence (Q03181 whole entry, looked up): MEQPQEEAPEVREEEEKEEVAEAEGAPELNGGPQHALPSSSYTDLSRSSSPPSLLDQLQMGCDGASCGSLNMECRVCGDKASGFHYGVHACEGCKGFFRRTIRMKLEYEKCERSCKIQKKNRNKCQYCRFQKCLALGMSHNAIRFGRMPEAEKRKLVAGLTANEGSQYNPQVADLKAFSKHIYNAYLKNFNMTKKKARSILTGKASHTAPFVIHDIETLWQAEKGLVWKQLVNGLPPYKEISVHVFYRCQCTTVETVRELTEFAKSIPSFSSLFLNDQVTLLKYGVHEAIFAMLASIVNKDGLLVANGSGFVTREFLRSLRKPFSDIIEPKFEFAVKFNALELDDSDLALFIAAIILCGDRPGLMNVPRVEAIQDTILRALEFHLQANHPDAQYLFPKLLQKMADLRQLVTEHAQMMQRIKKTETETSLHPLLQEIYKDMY
Experiment: qHTS assay to identify small molecule agonists of the peroxisome proliferator-activated receptor delta (PPARd) signaling pathway (AID 743212; calls by dose curve;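 further: HEK293H cells with PPARd UAS beta-lactamase reporter GeneBLAzer system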)
Settings: HEK293H PPARd-UAS-bla, beta-lactamase FRET ratio, 17 h; series mostly up to 62.6 µM
Procedure, shortened: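 Steps: seed PPARd-bla HEK293H cells; incubate 5 h, 37 C, 5% CO2; add compounds in DMSO; incubate, 37 C; add LiveBLAzer B/G FRET substrate; hold 2 h at room temperature; measure fluorescence.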

SMILES	outcome	activation
COC(=O)[C@@H](N)CCCN/C(N)=N/[N+](=O)[O-]	inactive	
CCNc1nc(Cl)nc(NC(C)(C)C)n1	inactive	
CCOC(=O)N(C)N=O	inactive	
c1cncc([C@@H]2CCCCN2)c1	inactive	
CCOC(=O)CCl	inactive	
NCCOS(=O)(=O)O	inactive	
C[C@H](N)C(=O)c1ccccc1	inactive	
COc1cccc(C=O)c1	inactive	
C#CC(C)(C)O	inactive	
CCN[C@H](C)Cc1cccc(C(F)(F)F)c1	inactive	
CCOc1cc(OP(=S)(OC)OC)nc(CC)n1	inactive	
Brc1c(Br)c(Br)c(Br)c(Br)c1Br		3.14% [at 5.95 µM]
Cc1cc(OC(=O)N(C)C)nn1C(=O)N(C)C	inactive	
ClC1=C(Cl)C2(Cl)C(CBr)CC1(Cl)C2(Cl)Cl (configuration not stated)	inactive	
CN(C)CCN(C)C	inactive	
O=C(CCl)NCO	inactive	
CC[C@H](O)C(C[C@H](C)N(C)C)(c1ccccc1)c1ccccc1	inactive	
Cn1c(N)nc2c3cccnc3ccc21	inactive	
Cl/C=C/CCl	inactive	
C=CCc1cc(OC)c2c(c1)OCO2	inactive	
COc1ccc(C=O)cc1O	inactive	
Cc1ccc2c(c1)C1CN(C)CCC1N2 (configuration not stated)	inactive	
CC(C)[C@]12CC(=O)[C@H](C)[C@H]1C2	inactive	
O=c1[nH]oc2c1CCNC2	inactive	

Reference: PubChem BioAssay (Tox21)
